# Screening data: PubChem BioAssay, The Scripps Research Institute Molecular Screening Center
# Hits are enriched below; roughly 2.8% of the tested compounds scored in any of these assays.
# PAFAH2 inh: PAFAH2 (human) inhibition. 340,000 compounds, 0.99% hits. Q99487. recombinant PAFAH2, FP-rhodamine activity probe, fluorescence polarization. inhibition, % at 3.39 µM. AID 492956;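 active means inhibition above the mean over all tested compounds plus 3 SD, cut at about 30% in these data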;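 further: inhibitors block probe labeling of enzyme so polarization drops; 0% = enzyme with DMSO and 100% = wells lacking PAFAH2 protein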
# HTRA1 inhibitor: blocks human HTRA1 serine peptidase; recombinant HTRA1, FP-rhodamine activity-based probe, fluorescence polarization; inhibition, % at 5.96 µM; 340,000 compounds, 0.5% hits; in the data active means inhibition above about 36%;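 further: 0% = enzyme with DMSO and 100% = wells lacking enzyme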
# Target sequence (Q92743 whole entry, looked up): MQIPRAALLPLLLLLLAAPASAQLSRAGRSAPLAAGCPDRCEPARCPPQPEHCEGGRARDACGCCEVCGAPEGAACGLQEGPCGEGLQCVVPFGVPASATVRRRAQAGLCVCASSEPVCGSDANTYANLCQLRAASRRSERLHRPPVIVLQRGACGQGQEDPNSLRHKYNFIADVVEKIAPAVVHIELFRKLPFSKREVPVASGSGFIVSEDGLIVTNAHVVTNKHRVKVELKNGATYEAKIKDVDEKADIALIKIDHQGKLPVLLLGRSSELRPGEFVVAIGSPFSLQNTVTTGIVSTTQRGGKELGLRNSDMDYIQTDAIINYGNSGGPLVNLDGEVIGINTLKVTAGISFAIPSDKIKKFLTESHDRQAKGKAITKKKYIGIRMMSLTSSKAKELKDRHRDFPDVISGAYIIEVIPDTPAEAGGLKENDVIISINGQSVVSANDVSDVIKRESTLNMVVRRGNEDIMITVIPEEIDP
# DAGLB inhibitor: diacylglycerol lipase beta (human) inhibition; Q8NCG7; HEK293T DAGLB membrane lysate, EnzChek fluorogenic substrate; inhibition, % at 5.17 µM; 340,000 compounds, 0.059% hits; in the data active means inhibition above about 34%;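 further: 0% = enzyme with vehicle and 100% = wells lacking enzyme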
# PAFAH1B2 FP inh: PAFAH1B2 (human) inhibition; P68402; recombinant PAFAH1B2, FP-rhodamine activity probe, fluorescence polarization; inhibition, % at 3.39 µM; 340,000 compounds, 1.2% hits; AID 492953;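 active means inhibition above the mean of all tested compounds plus 3 SD, cut at about 24% in these data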;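 further: 0% = enzyme with DMSO and 100% = wells lacking PAFAH1B2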
# pPAFAH FP inh: pPAFAH (human) enzyme inhibition | recombinant pPAFAH, FP-rhodamine probe fluorescence polarization | 330,000 compounds, 1.5% hits | Q13093 | inhibition, % at 3.39 µM | AID 463082;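 active means inhibition above the mean inhibition across the screen plus 3 SD, cut at about 25% in these data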;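 further: inhibitors block binding of the rhodamine activity-based probe so polarization drops; 0% = enzyme with DMSO and 100% = wells lacking pPAFAH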
# PAFAH1B3 FP inh: PAFAH1B3 (human) inhibition; Q15102; recombinant PAFAH1B3, FP-rhodamine probe, fluorescence polarization; inhibition, % at 3.39 µM; 340,000 compounds, 0.28% hits;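 active means inhibition above the screen-wide average of all tested compounds plus 3 SD, cut at about 25% in these data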;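 further: 0% = enzyme with DMSO only and 100% = wells lacking PAFAH1B3 protein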
# The depositor's hits bear a star; nt = no result shown.
SMILES,PAFAH2 inh,HTRA1 inhibitor,DAGLB inhibitor,PAFAH1B2 FP inh,pPAFAH FP inh,PAFAH1B3 FP inh
COC1=CC(=O)c2c(ccc3ncnc(N)c23)C1=O,48.1*,22.3,-26.7,22.1,nt,68.7*
Cc1ccc(SCCNC(=O)c2ccccc2)cc1,7.9,-1.8,-5.3,26.5*,2.5,8.9
CC(=O)Nc1cc(Cl)c(N=Cc2ccc(O)cc2O)cc1Cl,-11.2,-6.1,2.5,0.7,41.1*,5.0
COc1ccc(C(=O)Nc2ccc(S(=O)(=O)Nc3ncccn3)cc2)cc1OC,4.9,5.2,0.7,7.6,2.2,14.3
Cc1ccccc1NC(=O)c1ccccn1,-8.9,-2.0,-0.6,0.6,27.2*,6.3
CNS(=O)(=O)c1cc(C(=O)OCC(=O)NC2CCCc3ccccc32)ccc1Cl (stereo not drawn),8.8,4.4,-1.5,0.5,3.5,1.6
Nn1c(-c2ccccc2)cc(-c2ccccc2)cc1=O,7.4,-4.0,-1.5,1.9,5.5,-1.2
CN(C)C(=O)CCc1ccc2c3c([nH]c2c1)[C@]1(C)[C@@H](C(=O)N2CCCCC2)C[C@H](CC(=O)NCC24CC5CC(CC(C5)C2)C4)C(=O)N1CC3,1.0,-6.6,2.4,5.0,31.0*,7.4
COc1cccc(/C=C/C(=O)Nc2ccc3c(c2)OCCO3)c1OC,-1.6,-5.3,0.2,4.8,-0.8,5.4
COc1ccc([C@H]2CC(=O)C=C(c3ccccc3OC)C2)cc1OC,5.9,-5.2,0.7,0.1,0.4,0.4
CC1CCN(S(=O)(=O)c2cccc(C(=O)NCc3ccco3)c2)CC1,6.2,7.5,-0.8,24.5*,2.8,3.1
CC(C)(C)C(=O)Nc1cc(NC(=O)C(C)(C)C)cc(C(=O)Nc2c[nH]c(=O)[nH]c2=O)c1,nt,nt,nt,nt,-1.6,nt
O=C(CC1C(=O)NCCN1Cc1cccc(F)c1)NC1CCCCC1 (stereo not drawn),4.8,0.4,-0.7,9.6,3.1,3.2
Cc1cccc(C)c1N1C(=O)CC(Sc2ccccc2N)C1=O (stereo not drawn),nt,12.2,-3.9,nt,nt,nt
Cc1nc(N)sc1-c1csc(N(C)c2ccc(O)cc2)n1,5.1,27.2,5.1,2.8,26.9*,5.6
Cc1nc2sc(-c3ccccc3)cc2c(=O)[nH]1,-2.1,-5.1,-0.8,9.1,3.3,7.4
O/N=C(\CN1CCCCC1)c1ccccc1,-0.9,-4.1,0.2,7.1,-0.8,3.8
Cc1ccc(S(=O)(=O)c2cc(OC(=O)c3ccco3)ccc2OC(=O)c2ccco2)cc1,8.8,11.7,16.8,3.2,0.5,0.0
CCOC(=O)c1cc(C)sc1NC(=O)CN1CCN(C(=O)C2CCCO2)CC1 (stereo not drawn),-3.9,-4.7,-0.7,2.5,27.3*,-0.8
NC(=O)c1c(NC(=O)CN2CCN(S(=O)(=O)c3ccccc3)CC2)sc2c1CCC2,12.8,-2.3,-2.4,35.0*,15.5,4.1
COC(=O)\C(C(C)=O)=C(/C=C/C=C/C=C/N(C)C)N(C)C,-2.0,-0.4,-0.5,-4.4,31.7*,-5.3
O=C(Nc1ccc(NS(=O)(=O)c2ccccc2)cc1)c1ccccc1,9.6,-14.4,1.3,9.6,34.4*,-4.6
Cc1ccccc1NC(=O)COC(=O)Cc1ccsc1,8.6,-1.2,-1.4,4.8,27.2*,1.9
N#C/C(=C(/O)COC(=O)Cc1c[nH]c2ccccc12)c1nc2ccccc2[nH]1,9.1,12.9,-1.0,4.0,24.9*,3.7
CC(=O)Nc1ccc(NC(=O)COC(=O)c2ccco2)cc1,3.2,3.3,-3.0,-2.8,2.3,7.3
O=C(NCc1ccco1)c1cccc2c1C(=O)c1ccc(N3CCC(Cc4ccccc4)CC3)cc1S2(=O)=O,-12.6,-17.5,-19.2,-21.7,33.1*,-15.0
Cc1ccc(/C([O-])=C(/C(=S)NCCN2CCOCC2)[n+]2ccccc2)cc1[N+](=O)[O-],-4.5,0.8,-3.0,-2.7,-0.6,5.5
O=C(CSc1nc(=O)n(CCCN2CCOCC2)c2c1CCCC2)Nc1cccc(F)c1,-6.1,5.3,3.3,4.0,5.2,11.0
COc1ccc2c3c(ccc2c1)C(=O)/C(=C/O)CC3,3.9,37.9*,5.5,4.8,nt,0.7
Cc1ccc(S(=O)(=O)n2nc(-c3cccnc3)nc2N)cc1,5.6,-0.3,2.9,33.1*,0.8,0.0
